Target: ATP6V0A4
Assay: pooled miR-30 sensor sort-seq; sequence = guide strand
Settings: shRNA

Row | Sequence | sensor-assay potency score (higher = more potent)
1 | ATAGGCATCAACAATATTCTGG | -0.65
2 | TTCTGCACCTTGATGAGCCAGG | -0.64
3 | TTCTAGAACAGTCTCCAGGGTA | -0.117
4 | TTTTTCTAGAACAGTCTCCAGG | -0.591
5 | TTCCTGTAACTCTCCTTCCAGT | -0.817
6 | ATCTTCTTGATTTTCTGCCTGA | -0.439
7 | TTGTTCTGGAACTCAACCCAGT | -0.422
8 | TTGTGACAAACACATCTCCTCG | -1.11
9 | TCTTTGAACTGAACCAATCCGA | 0.235
10 | TAGTTAAACAGAAACATGTTGA | -0.563

Target: ATP7B
Assay: as above
Settings: shRNA

Row | Sequence | sensor-assay potency score (higher = more potent)
11 | TTCCTCTTTACAGTATTTGGTG | -0.123
12 | AACATCACAGTCTTTATCTTGT | -0.258
13 | TTGACATCTGAGCCTCTTCCAC | -1.39
14 | TTTGTTGATGCCAACCTGGGTG | -0.00244
15 | TGTCCTGCTCAGCTTGTGGTGA | -0.618
16 | TATAGCACTTGAGCTGCAGGGA | -0.435
17 | TGACTCGCCTCTCACCTTCTAC | -1.09
18 | TTATCTTGTGCGCCATCTCCAG | -0.947
19 | TTCAGGAGCAGAGACCACTTGT | -0.382
20 | TGACTGGACATATCCAGGGAGC | -1.47
21 | ATAGCGTCACTGACATCGCTAG | -0.788
22 | TAGCTCTGGCTGTCTTCCGGTT | -1.3
23 | AAACATCACAGTCTTTATCTTG | -0.586
24 | TTTCATCTCGTGGTCTGTCATA | -1.47
25 | AATGCTAGCCACCACATCCAGC | -0.992
26 | TATCTTGTGCGCCATCTCCAGG | -1.02
27 | TAGAGTCCAAGACAAAGCCCAT | -1.12
28 | TGTCTGTCCTTTCATCTCGTGG | -1.22
29 | TAGCACTTGAGCTGCAGGGATG | -1.64
30 | TTGTCAAACATCACAGTCTTTA | -0.992
31 | TCATCGTCTGCTGCAGCGCTGT | -1.45
32 | TCTCGTGGTCTGTCATAGCGTC | -0.487
33 | TTTTTGGTCCTGATGAAACTGT | -0.518
34 | TTGGGGTTCTTTGACATCTGAG | -0.597

Target: ATP8A2
Assay: as above
Settings: shRNA

Row | Sequence | sensor-assay potency score (higher = more potent)
35 | TTGTATAAGATGATGAACGTCA | 2.4e-06
36 | TTGTCTCCTGTCAACACCCATA | -1.33
37 | TTTGTCTCCTGTCAACACCCAT | -1.17
38 | TAATACATATCTGTGTCCCAGT | -0.374
39 | TCAATGTTCTTCAACAGCCTGG | -0.00859
40 | TTGAGTATACTTCACAACCTCA | -0.741

Reference: the OligoGym collection
